Measurements published in PubChem BioAssay AID588475 (Sanford-Burnham Center for Chemical Genomics, 2011).
Among all 350,000 compounds or so, about 2,100 (0.6%) were called active. This is one part of a sample in which actives are shown more often than they occur. Values without a mark were called inactive.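 The calls were made as follows: active = inhibition of the ligand-induced calcium signal above about 50% at the single tested concentration (limit read from the data); inactive = the rest.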

assay: blockers of CRF-evoked CRF-R2/CRF-BP calcium response – cell-based, HEK293, calcium dye fluorescence, uHTS, primary screen (AID 588475); settings: CRF-induced calcium fluorescence, at 11.8 µM, hits give high values

Structure (SMILES) | inhibition
COC(=O)c1ccc(OC(=O)c2nn(C)cc2Cl)c(OC)c1 | 90.2% (active)
COc1ccc(S(=O)(=O)N2CCc3ccccc32)cc1C(=O)Nc1cc(S(C)(=O)=O)ccc1Cl | 2.64%
CCOC(=O)N1CCC(NC(=O)C(NS(=O)(=O)c2ccc3c(c2)CCN3C(=O)CC)C(C)C)CC1 (stereo not given) | -2.51%
Cc1ccc(S(=O)(=O)NNC(=S)NC(C)(C)C)cc1 | 0.02%
CCC(C)C(NC(=O)C1CCC(=O)N1C(=O)OCc1ccccc1)C(=O)NC(C(=O)N1CCCC1C(N)=O)C(C)CC (stereo not given) | 2.28%
NC1=NC(=O)S/C1=C\c1ccc(O)cc1 | 51% (active)
COc1cccc(-n2c(SCC(=O)NC3CCS(=O)(=O)C3)nc3ccccc3c2=O)c1 (stereo not given) | 3.38%
COc1ccc(/C=C2\SC(=S)N(CCC(=O)N3CCOCC3)C2=O)cc1OC | -7.34%
OC(C#CCN1CCOCC1)(c1ccccc1)C1CCCCC1 (stereo not given) | -6%
CCOc1ccc(NC(=O)CCC(=O)NNC(=O)NC2CCCCC2)cc1 | 9.93%
CCOC(=O)CN1CCC(c2ccccc2)CC1 | -2.05%
Cc1ccccc1-n1c(SCC(=O)Nc2cccc3ccccc23)nc(O)cc1=O | -4.41%
Cc1nc(C)c2c(c1C(F)(F)F)-c1ccccc1C2(F)F | -1.72%
CCCN(CCc1ccccc1)C1CCc2c(O)cccc2C1 (stereo not given) | -13%
COc1ccc(SC[C@H](Cc2ccccc2)N2CCN(CCc3ccccc3)CCC2=O)cc1 | -0.63%
CC1=CC(=C(C#N)c2nc3ccccc3s2)C=C(C)N1c1ccc(F)cc1F | -130%
C=CCNC(=S)N/N=C/c1ccc(OCc2ccccc2)cc1 | 95.3% (active)
Cc1ccc(C(=O)N/C(=C\c2cn(C)c3ccccc23)C(=O)N2CCN(C)CC2)cc1 | 1.64%
Cc1nc2sc(C(c3ccco3)N3CCC4(CC3)OCCO4)c(O)n2n1 (stereo not given) | 11.4%
Cc1onc(-c2c(F)cccc2Cl)c1C(=O)N(C)CC(=O)Nc1cccc(F)c1 | 5.08%
Cc1ccccc1N1CCN(C2CCCN(C(=O)c3ocnc3C)C2)CC1 (stereo not given) | 1%
Cn1c(SCC(=O)N2CCCCC2)nc2c(c1=O)SCC2 | -10.6%
CC(C)CCOc1ccc(C(=O)Nc2cc(S(=O)(=O)N3CCOCC3)ccc2N2CCOCC2)cc1 | 19.1%
O=C(Nc1ccc(S(=O)(=O)N2CCOCC2)cc1)c1ccc2ncsc2c1 | 1.25%
Clc1ccc(Cl)c(Oc2ccc(Oc3nc(Cl)ccc3Cl)cc2)n1 | 55.5% (active)
COc1cc(C2C(C#N)=C(N)Oc3n[nH]c(-c4ccccn4)c32)cc(OC)c1OC (stereo not given) | 52.2% (active)
CCCC(O)(CCC)C(=O)NN(C(=O)CCl)c1cccc(C)c1 | 4.46%
O=C(COC(=O)c1ccc(N2CCCC2=O)cc1)c1ccc(OC(F)F)cc1 | 4.33%

Structure (SMILES) | inhibition
Cc1cccc(C(=O)C(O)(c2ccccc2)C2CCCCC2=O)c1 (stereo not given) | -14%
O=[N+]([O-])c1ccc(NS(=O)(=O)c2ccccc2)c(Cl)c1 | 55.9% (active)
CN1CCN(C2=NCCO2)CC1 | 0.22%
COc1ccc2nc(N3C(=O)C(O)=C(C(=O)c4ccco4)C3c3ccco3)sc2c1 (stereo not given) | 3.47%
CCc1ccc(S(=O)(=O)NCC(O)COc2ccc(OC)cc2)cc1 (stereo not given) | -4.68%
CCOC(=O)C(C)N(c1ccccc1Cl)S(C)(=O)=O (stereo not given) | -3.83%
Cc1cc([N+](=O)[O-])c(NC2CCCCC2)c([N+](=O)[O-])c1 | -26.8%
CCC(C)N(C(=O)CSc1ncnc2c1cnn2-c1ccccc1)C1CCS(=O)(=O)C1 (stereo not given) | -8.13%
CC(C)c1cc(C(=O)N(C)C2CCCN(Cc3ccccc3F)C2)n(C)n1 (stereo not given) | -12.1%
CC1=C(C(N)=O)C(c2sccc2C)n2nnnc2N1 (stereo not given) | -23.7%
COCCn1c(C)cc(C(=O)CSc2nc3ccccc3c(=O)n2C(C)COC)c1C (stereo not given) | 25.5%
Cc1nn(C)c(Oc2ccccc2)c1CCNS(=O)(=O)c1ccc(F)cc1 | -3.36%
CCCc1nc2c(C)cc(-c3nc4ccccc4n3C)cc2n1Cc1ccc(-c2ccccc2C(=O)O)cc1 | 17.1%
Cc1ccc(/C=N/NC(=S)Nc2cccc(S(=O)(=O)N(C)C)c2)o1 | 82.9% (active)
COc1cccc(NC(=O)Nc2ccc(F)cc2)c1 | -2.92%
O=C(c1[nH]ncc1-c1ccc(Cl)cc1)C1CO1 (stereo not given) | 98.5% (active)
Cc1ccc(NS(=O)(=O)c2ccc(N/N=C/c3ccccc3OCC(=O)O)c([N+](=O)[O-])c2)c(C)c1 | 63.5% (active)
Cc1nc(C)c(C(=O)N(c2ccc(C)c(C)c2)C(C(=O)NCc2ccco2)c2ccccc2)s1 (stereo not given) | -3.65%
CCOC(=O)N1CCN(C(=O)Cn2cnc3ccccc3c2=O)CC1 | 72.2% (active)
Cn1nc(N)c2ncc(C(Cl)(Cl)Cl)nc21 | 73.4% (active)
Cc1cccc(OC(C)C(=O)N2CCc3ccccc3C2)c1 (stereo not given) | 16.6%
CC1(C)CC(=O)C(N=Nc2c(F)cccc2F)=C(O)C1 | 14.8%
COc1ccc(NC(=O)C2=C(C)NC(=O)NC2c2ccccc2[N+](=O)[O-])cc1 (stereo not given) | -10%
O=C1c2ccccc2C2=Nc3ccccc3SC(c3ccccc3F)C12 (stereo not given) | -94.9%
O=C(COC(=O)c1cncc(Br)c1)Nc1ccc(S(=O)(=O)N2CCOCC2)cc1 | 5.84%
CN(C)S(=O)(=O)c1cccc(NC(=S)N/N=C/C(=O)c2ccccc2)c1 | 3.21%
O=C1N=C(N2CCc3ccccc3C2)S/C1=C\c1ccc(O)cc1 | 16.8%
